# Source: PubChem BioAssay
# VACV Venus inh: inhibitors of vaccinia virus (Venus reporter); Vaccinia virus Venus reporter expression, fluorescence; Potency, µM (series often up to 36.5 µM), for the others: at the top dose activity change, negative = inhibition, most hits filed as inhibitors; 330,000 tested, 0.46% active; AID 720580; calls by dose curve; tested in A549 cells; note: nearly all actives have a fitted effect of over 30% in size
# MARV entry inh: blocks Marburg virus binding to or entry into cells | 300,000 tested, 1.8% active | Marburg virus pseudotyped entry inhibition, cell reporter | Potency, µM (highest dose often 37.8 µM), for inactives: at the top dose activity change, negative = inhibition, most hits filed as inhibitors; calls by dose curve; tested in HEK293 cells
# HCV inh: HCV inhibition; AID 651820; 340,000 tested, 3.4% active; Huh7.5.1 HCVcc-Cre infection, luciferase reporter, 44 h; Potency, µM (titrated, usually from 41.8 µM), for inactives: at the highest dose activity change, negative = inhibition, usual class: inhibitors; active = well fitted inhibition curve with a large enough effect; inconclusive = small, poorly fitted or top-dose-only effect, or another doubt; inactive = no such curve, though single readings can be large or run the other way
#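 Whole-lifecycle infectious HCVcc-Cre system; cells 1,000/well, compound then virus (~0.5 moi) added 4 h after plating, 44 h culture. Luciferase read 15 sec following 15 min substrate incubation, room temp.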
# VACV mCherry inh: inhibitors of vaccinia virus infection (mCherry reporter signal) | Potency, µM (titrated, usually from 36.5 µM), inactives show top-dose activity change, negative = inhibition, actives largely listed as inhibitors | AID 720579 | 310,000 tested, 0.63% active | Vaccinia virus mCherry reporter infection, fluorescence; calls by dose curve; tested in A549 cells; note: nearly all actives have a fitted effect of over 35% in size
# Lassa entry inh: blocks Lassa virus binding to or entry into cells; 300,000 tested, 1.2% active; Potency, µM (highest dose often 37.9 µM), without a hit: at the top dose activity change, negative = inhibition, usual class: inhibitors; AID 540256; Lassa virus pseudotype entry inhibition, cell reporter; calls by dose curve; tested in HEK293 cells; note: nearly all actives have a fitted effect of over 50% in size
# An asterisk follows results filed as active; i = inactive; ? = inconclusive; . = no result shown; [ ] = remark or other dose. Sampled rows, rich in hits. Any-hit rate of the full collection: about 4.6%. % is set by controls: 0 for no effect and ±100 for the full control effect; potency is the fitted concentration of half-maximal effect.
SMILES,VACV Venus inh,MARV entry inh,HCV inh,VACV mCherry inh,Lassa entry inh
COc1cccc2c(N/N=C/c3ccccc3)cc(C)nc12,.,.,-12%,.,.
CC(C)C(=O)N1CCC(CN=Cc2c(O)n(C3CCCCC3)c(=O)n(C3CCCCC3)c2=O)CC1,?,?,?,-4%[1.46 µM],14µM*
Cc1cc(NC(=O)CSc2nc3ccccc3c(=O)n2C(C)c2ccccc2)no1 (stereo not drawn),-23%,3.2µM*,?,.,2.5µM*
Cc1ccc(NC(=O)c2noc3c2CCCCC3)cc1,.,?,-1%,.,15µM*
Cc1cccc(OCc2n(CC(=O)OC3CC(C)CCC3C(C)C)c3ccccc3[n+]2C)c1 (stereo not drawn),-30%,2.5µM*,1%,?,?
O=C(N/N=C/C=C/c1ccccc1)c1cc2c(ccc3ccccc32)o1,-6%,4.5µM*,4%,.,7.9µM*
CCC(C(=O)N1CCN(c2ccccc2)CC1)n1nc(C)c2sc3ccccc3c2c1=O (stereo not drawn),-11%,1%[46.1 µM],.,-9%,-1%[46.1 µM]
CC(C)(CN1CCNCC1)NS(=O)(=O)c1ccc(Cl)cc1,.,.,4µM*,.,.
COC(=O)c1ccccc1NC(=O)c1cc2nc(-c3ccc(OC)cc3)cc(C(F)(F)F)n2n1,-4%,7%[46.1 µM],.,6%,27%[46.1 µM]
CCc1nnc(NC(=O)c2nc(SCc3ccc(F)cc3)ncc2Cl)s1,7%,-17%[46.1 µM],.,1%,-4%[46.1 µM]
CCOC(=O)Cc1csc(NC(=O)/C=C/c2ccc(Cl)cc2)n1,.,.,11µM*,.,.
Cc1cccc(NC(=O)CSc2nc(=O)n(CCN3CCOCC3)c3c2CCC3)c1C,-10%[7.34 µM],.,.,-10%[7.34 µM],-3%[46.1 µM]
COc1cc(Cl)c(C)cc1NC(=O)Cn1c2ncccc2c(=O)n1-c1ccccc1,-3%[7.34 µM],.,.,-6%[7.34 µM],?
O=C1/C(=C/c2ccccc2)CN(C(=O)CCN2CCOCC2)C/C1=C\c1ccccc1,?,?,?,?,1.4µM*
COc1ccc(-c2cc(C(=O)O)c3c(C)nn(-c4ccccn4)c3n2)cc1,-8%,1%,13%,.,-5%
CCC[C@H](C)n1[nH]c(=O)cc1N,.,30%,.,.,.
O=C(c1ccc(F)cc1)C1CCN(C(=O)c2ccc(F)cc2)CC1,.,.,2%,.,.
COC(=O)N[C@@H](c1cccc(F)c1)C(C(C)=O)C(=O)OC (stereo partly drawn),.,13%[14.2 µM],.,.,.
O=S(=O)(NCc1ccccc1)c1ccc(Cl)cc1,.,-18%,0%,.,-18%
O=C(NCc1ccccc1)c1ccc(S(=O)(=O)N2CCCc3ccccc32)cc1,.,?,13µM*,.,?
COc1ccc(OC)c(-c2csc(N(C)C(=O)Cc3ccccc3)n2)c1,-12%,?,?,-12%,5%
Cc1nc(-c2cccc(NC(=O)C(C)Oc3ccccc3)c2)cs1 (stereo not drawn),-18%,-2%,?,0%,8.9µM*
CN(C(=O)CSc1nc2ccccc2[nH]1)c1ccc(F)cc1,-6%,4%[46.1 µM],.,-10%,.
C=C1C(=O)[C@]23C[C@H]1CCC2[C@@]1(C)C(C[C@@H]3O)[C@](C)(C(=O)O)C[C@H](O)[C@@H]1O (stereo partly drawn),1%,.,.,13%,.
COCCNC(=O)c1nn2c(C(F)(F)F)cc(-c3ccccc3)nc2c1Cl,.,.,-5%,.,.
SMILES,VACV Venus inh,MARV entry inh,HCV inh,VACV mCherry inh,Lassa entry inh
COC(=O)c1c(NC(=O)c2ccc(C)o2)sc2c1CCCCC2,-23%,5%,11µM*,-22%,?
COc1ccc(/C=C/C(=O)c2ccc(O)cc2)cc1CN1CCOCC1,?,?,-4%,?,?
COc1ccc(-c2csc(N(C)C(=O)c3cccs3)n2)cc1,-7%,-8%[46.1 µM],-11%,-5%,-8%
CN=c1scc(-c2ccc(F)cc2)n1/N=C/c1ccc(O)c(O)c1,-18%,18µM*,2.2µM*,?,?
NC(N)=N/N=C/c1ccc2cccc(OCc3ccccc3)c2n1,-26%,?,13µM*,-14%,?
O=C(N/N=C/c1ccc(O)cc1)c1ccc(NC(=O)c2ccccc2Br)cc1,?,?,-22%,?,2.5µM*
CCc1ccc(S(=O)(=O)Nc2ccc(O)c3c(=O)cc(-c4ccccc4Cl)oc23)cc1,-30%,.,4%,-9%,.
CCC1CCCCN1CCCNC(=O)c1cc2c(=O)oc3ccc(C)cc3c2s1 (stereo not drawn),.,.,13µM*,.,.
